FLuc modulator = counter-screen for miR-21 project: firefly luciferase inhibitors or activators; P08659; purified FLuc, Km substrates, luminescence inhibition; Potency, µM (series often up to 57.5 µM), without a hit: at the highest dose activity change, negative = inhibition, hits mostly inhibitors; 360,000 compounds, 6.9% hits;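 also: plate controls were vehicle for no effect and reference inhibitor for full effect; nearly all actives have a fitted effect of over 55% in size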
Target sequence (P08659 whole entry, looked up): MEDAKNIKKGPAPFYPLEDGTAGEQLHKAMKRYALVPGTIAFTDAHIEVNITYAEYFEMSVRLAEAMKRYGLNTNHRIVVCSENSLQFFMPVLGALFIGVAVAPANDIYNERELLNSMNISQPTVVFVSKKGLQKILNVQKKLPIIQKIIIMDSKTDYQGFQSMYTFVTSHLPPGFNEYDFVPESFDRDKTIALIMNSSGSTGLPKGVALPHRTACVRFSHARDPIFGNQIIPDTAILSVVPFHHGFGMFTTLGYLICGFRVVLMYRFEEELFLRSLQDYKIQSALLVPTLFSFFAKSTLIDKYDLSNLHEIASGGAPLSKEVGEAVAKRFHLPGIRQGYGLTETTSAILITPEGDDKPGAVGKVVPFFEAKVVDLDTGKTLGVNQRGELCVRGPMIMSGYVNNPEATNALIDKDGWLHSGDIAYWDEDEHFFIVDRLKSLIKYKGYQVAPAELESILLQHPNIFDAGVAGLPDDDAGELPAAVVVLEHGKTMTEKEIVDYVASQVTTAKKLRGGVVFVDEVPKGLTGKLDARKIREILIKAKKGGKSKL
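Purified P. pyralis luciferase (10nM final) with 10uM D-luciferin and 10uM ATP (Km levels) in 50mM Tris acetate pH 7.5, 10mM Mg acetate, 0.01% Tween-20, 0.05% BSA; qHTS 6-point titration, ~60 µM downward; luminescence read.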
ELG1 genotox = induces genotoxicity in HEK293T cells with luciferase-tagged ELG1; AID 504466; HEK293T ELG1-luciferase reporter, luminescence, 16 h; Potency, µM (doses to about 46 µM), inactives show top-dose activity change, positive = activation, actives largely listed as activators; 330,000 compounds, 1.3% hits; also: % of control where 0% means no effect; nearly all actives have a fitted effect of over 60% in size
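Reporter readout depends on ELG1 protein level, which increases with genetic stress. After 16 hr compound exposure at 37 °C, luciferase activity was quantified using ONE-Glo.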
NPC1 promoter act = NPC1 promoter activation. Huh7 NPC1 promoter luciferase reporter, 24 h. Potency, µM (doses to about 9.22 µM), inactives show at the top dose activation, usual class: activators. 320,000 compounds, 2.4% hits; also: % of control where 0% means no effect; nearly all actives have a fitted effect of over 60% in size
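Stable NPC1-promoter luciferase Huh7 line; cpd (DMSO) 24 h, 37 °C, 5% CO2; Amplite luciferase reagent 10 min RT; luminescence readout. qHTS format.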
Luc counter = counter-screen: inhibitors of Kinase-Glo firefly luciferase; Kinase-Glo luciferase, ATP luminescence, 8 min; Potency, µM (highest dose often 38.3 µM), for inactives: top-dose activity change, negative = inhibition, usual class: inhibitors; 200,000 compounds, 0.28% hits; AID 1379; also: % is scaled to controls: 0 for no effect and ±100 for the full control effect; nearly all actives have a fitted effect of over 60% in size
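Inhibition of Kinase-Glo luciferase light generation was assessed at 10 uM ATP in pH 7.2 imidazole buffer, with luminescence measured after eight minutes at ambient temperature.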
SMN2 splice up = SMN2 splice variant enhancement; Potency, µM (series often up to 46.1 µM), for the others: top-dose activity change, positive = activation, most hits filed as activators; 210,000 compounds, 2.8% hits; HEK293 SMN2-luciferase splicing reporter, luminescence, 30-36 h; AID 1458; also: % of control where 0% means no effect; nearly all actives have a fitted effect of over 55% in size
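HEK293 cells carry an SMN2 […]–luciferase reporter in which exon 7 inclusion puts luciferase in frame. Cells were plated 10-12 h before compound addition, then incubated 30-36 h at 37C. ONE-Glo luminescence was read; sodium butyrate at 4.5 mM final served as control.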
Rab9 prom act = activates the Rab9 promoter; Huh7 Rab9 promoter-luciferase reporter, luminescence, 24 h; Potency, µM (highest dose often 9.22 µM), inactives show at the top dose activation, negative = inhibition, actives largely listed as activators; 320,000 compounds, 2.8% hits; also: % of control where 0% means no effect; nearly all actives have a fitted effect of over 60% in size
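Cell-based reporter: Huh7 stable for Rab9 promoter-driven luciferase, plated in reduced-serum medium with 10% FBS at 1500 cells/well, compound-treated 24 h at 37 °C, luminescence read after 10 min reagent.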
Active calls of the source: *; ? = inconclusive; nt = no result given; [ ] = remark or other dose. In the library only some 7.5% were active in any assay of this set; here they are far more common. Calls follow the shape of the dose curve; as a rule, active = well fitted curve in the direction sought with a large enough effect; inconclusive = small, poorly fitted or top-dose-only effect, or another doubt; inactive = no such curve, though single readings can be large; an effect the other way counts as inactive or inconclusive. Potency is read from the fitted curve at half-maximal effect.

SMILES	FLuc modulator	ELG1 genotox	NPC1 promoter act	Luc counter	SMN2 splice up	Rab9 prom act
CC(=O)Nc1ccc(C(=O)N/N=C/c2ccccc2OCc2ccccc2)cc1	17µM*	0%	-8%	0%	2%	0%
O=C(CSc1oc(-c2ccccc2)nc1S(=O)(=O)c1ccc(Br)cc1)c1ccccc1	3%	nt	nt	nt	-3%	nt
CSCCC(NC(=O)c1ccc(Cl)cc1Cl)C(=O)NNC(=O)c1ccncc1 (stereo unspecified)	15µM*	1%	-3%	nt	nt	-6%
COc1cc(SC)ccc1C(=O)Nc1ccc(Br)cn1	0.076µM*	?	0.32µM*	nt	nt	0.28µM*
Cc1cc2c3c([nH]c2cc1S(=O)(=O)NCCCOC(C)C)CC(C)(C)CC3=O	1%	-3%	-2%	nt	nt	-9%
CCC(=O)Nc1ccccc1C(=O)OCC(=O)c1ccc2ccccc2c1	15µM*	-5%	10%	-4%	-11%	15%
CCOC(=O)c1sc(NCCNc2nc(C)c(C(=O)OCC)s2)nc1C	1%	1%	-4%	1%	14%	-2%
Cc1ccc2nc(-c3cccc(NC(=O)c4cccc5c(Cl)cccc45)c3)oc2c1	2.4µM*	nt	nt	nt	11%	nt
O/N=C/c1cc(Br)cc(Br)c1OCc1ccccc1	4%	1%	-8%	-5%	-20%	-8%
O=C(CN1C(=O)COc2ccccc21)NCCCN1CCOCC1	4%	1%	0%	nt	nt	1%
Fc1ccc(-c2csc(N3CCOCC3)n2)cc1	21µM*	13%	4µM*	nt	nt	2.5µM*
Cc1cc(/C=N/NC(=O)c2cccs2)c(C)n1-c1ccccc1	0.085µM*	?	0.63µM*	-3%	?	0.79µM*
O=C(Nc1ccccc1)N1CCC2(CCNCC2)CC1	nt	nt	nt	-6%	6%	nt
CCOC(=O)C1(C)C=C(Nc2cccc(C(=O)O)c2)C(=O)N1c1ccccc1 (stereo unspecified)	24µM*	nt	nt	nt	13µM*	nt
CCOC(=O)c1c(-c2ccccc2)oc2ccc(OCc3cccc(Br)c3)cc12	2%	nt	nt	nt	-3%	nt
CCOc1ccccc1CNC(=O)CC(C)n1ccc(C)n1 (stereo unspecified)	2%	nt	nt	nt	nt	nt
COCC(=O)N1CCC(Oc2ccc(C(=O)NC(C)c3csc(C)n3)cc2)CC1 (stereo unspecified)	-1%	0%	1%	nt	nt	-3%
O=C1OC(Cc2ccccn2)C(O)=C1C1=NCCCCN1 (stereo unspecified)	?	?	2.2µM*	-2%	10µM*	2.2µM*
CCN(CC)c1ccc(C(=O)Nn2cnc3ccccc3c2=O)cc1	?	7%	3%	nt	nt	16%
O=C(N/N=C/c1ccco1)c1cccc(N2CCCC2=O)c1	19µM*	18%	12%	-12%	?	22%
Cc1ccc(C)c2nc3sc(C(=O)O)cc3cc12	24µM*	3%	-6%	-1%	-18%	-1%
CC(C)CCNC(=O)C1CC(c2cccc(F)c2)=NO1 (stereo unspecified)	-3%	4%	1%	nt	nt	-1%
COC(=O)c1ccc(NC(=O)CC(=O)Nc2ccc(C(=O)OC)cc2)cc1	1%	2%	-2%	nt	nt	-3%
CC(C)(C)c1ccc(OCCC(=O)OCC(=O)Nc2ccc(N3CCOCC3)cc2)cc1	?	3%	4%	nt	nt	2%
Cc1ccc(-c2nnc(Nc3ccc(C(=O)N(C)C)cc3)c3ccccc23)cc1S(=O)(=O)N(C)C	?	nt	nt	nt	-15%	nt
SMILES	FLuc modulator	ELG1 genotox	NPC1 promoter act	Luc counter	SMN2 splice up	Rab9 prom act
COc1ccc(-c2cc(C(=O)OC3CCOC3=O)c3ccccc3n2)cc1 (stereo unspecified)	7.6µM*	9%	2%	1%	5%	-5%
CCOc1cccc(C(=O)Nc2ccc(N(CC)CC)cc2)c1	13µM*	?	15%	-3%	23%	7%
O=C(NC(=S)NCCO)c1sc2ccccc2c1Cl	6µM*	?	?	-2%	13µM*	2.8µM*
COc1ccc(N/C=C/C(=O)c2ccc(Cl)cc2)cc1	0.6µM*	3.7µM*	0.79µM*	-6%	4.5µM*	0.71µM*
CSc1ccccc1C(=O)Nc1ccc2c(c1)OCCO2	?	nt	nt	-13%	5%	nt
Cc1cc(Cl)c(C)c(S(=O)(=O)N2CCN(CC(=O)N3CCOCC3)CC2)c1Cl	-2%	10%	1%	nt	nt	1%
COc1cccc(C(=O)OCC(=O)c2c[nH]c3ccccc23)c1O	19µM*	?	13%	-3%	25%	17%
BrC(=C\c1ccccc1)/C=N/Nc1ccc2nncn2n1	13µM*	6%	1%	nt	nt	-2%
COCCNc1nc2sc3c(c2c(=O)n1Cc1ccco1)CCCCC3	?	?	?	1%	32µM*	2µM*
COc1cc(Cl)c(C)cc1NC(=O)Cn1ncc2c([nH]c3ccccc32)c1=O	-4%	nt	nt	nt	nt	nt
Cc1cc(C)nc(NC(=O)c2ccc(COc3ccccc3Cl)cc2)c1	?	-3%	0%	3%	-32%	3%
CC(C)(C)C1CCc2c(C(=O)NNC(=O)CCCC(=O)O)csc2C1 (stereo unspecified)	17µM*	0%	-2%	0%	-5%	-2%
COc1cc(NC(=O)c2ccc(C)cc2)c(OC)cc1NC(=O)CN1CCOCC1	19µM*	-7%	21%	2%	1%	-7%
CCc1ccc(-n2nc(C)c3c(C)cc(=O)n(CC(=O)Nc4ccc(C(C)=O)cc4)c32)cc1	3%	nt	nt	nt	nt	nt
COc1ccc(-n2c(=S)[nH]c3sc(-c4ccccc4)cc3c2=O)c(OC)c1	27µM*	-1%	-6%	nt	nt	1%
Fc1ccc(CSc2nc3ncccc3[nH]2)cc1	13µM*	?	?	-9%	?	?
CN1CCN(C(=O)C(=O)Nc2c3c(nn2-c2ccc(Cl)cc2)CSC3)CC1	-4%	nt	nt	nt	nt	nt
COc1ccccc1NC(=O)CSc1nc(SC)ns1	-5%	11%	5%	nt	nt	19%
CC(=O)N(C[C@@H](O)CO)c1c(I)c(C(=O)NC[C@@H](O)CO)c(I)c(C(=O)NC[C@@H](O)CO)c1I	nt	nt	nt	-3%[17.1 µM]	4%[20.6 µM]	nt
Cc1nc(-c2ccccc2)sc1C(=O)O	?	9%	19%	-6%	?	23%
C=CCNC(=O)c1ccc(-c2cccc([N+](=O)[O-])c2)o1	?	?	?	0%	22µM*	?
COc1ccc(OCC(=O)Nc2cccc(NC(=O)c3ccco3)c2)cc1	12µM*	-2%	6%	-1%	nt	5%
c1ccc(OCCSc2nnnn2-c2ccccc2)cc1	2.7µM*	3.7µM*	2.5µM*	-4%	16µM*	0.89µM*
COC(=O)[C@@]1(Cc2ccc(F)cc2)[C@@H]2C(=CC(=O)[C@H]2CC(=O)C(=O)N(C)C)CN1C(=O)c1ccccc1	nt	nt	nt	0%	-71%	nt
Cc1c(CCC(=O)N[C@@H](CC(C)C)C(=O)O)c(=O)oc2cc3oc4c(c3cc12)CCCC4	17µM*	4%	-3%	nt	nt	-7%
